An excerpt weighted towards active compounds, which were near 19% of everything screened.
DT40 TDP1 no CPT – qHTS for Inhibitors of human tyrosyl-DNA phosphodiesterase 1 (TDP1): qHTS in cells in absence of CPT; DT40 Tdp1-/- hTDP1 cells, no CPT, ATP luminescence, 48 h; 420,000 tested, 15% active; Potency, µM (series often up to 46.2 µM), without a hit: at the highest dose activity change, negative = growth inhibition, actives largely listed as inhibitors; AID 686978, 2013; further: nearly all actives have a fitted effect of over 55% in size
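DT40 Tdp1-/-;hTDP1 cells, no CPT (DMSO vehicle only), 400 cells/well; compounds pin-transferred; ≥48 hr, 37 °C; CellTiter-Glo 30 min RT dark, luminescence read.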
TDP1 block – qHTS Assay for Inhibitors of Tyrosyl-DNA Phosphodiesterase (TDP1). Tyrosyl-DNA phosphodiesterase 1 (Homo sapiens), Q9NUW8. recombinant TDP1, AlphaScreen DNA substrate cleavage. Potency, µM (series often up to 130 µM), for inactives: top-dose activity change, negative = inhibition, actives largely listed as inhibitors. 350,000 tested, 0.28% active; further: nearly all actives have a fitted effect of over 40% in size
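Tdp1 1 nM final; 15 min RT w/ cpd; substrate 15 nM, 5 min; beads 10 ug/ml, 10 min; AlphaScreen read. Neg ctrl: no enzyme.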
RORg inh – qHTS for inhibitors of ROR gamma transcriptional activity. Nuclear receptor ROR-gamma (Mus musculus), P51450. Drosophila S2 Gal4-RORgamma UAS-luciferase reporter, 20 h. Potency, µM (doses to about 53.6 µM), inactives show at the top dose activity change, negative = inhibition, actives largely listed as inhibitors. 310,000 tested, 5.4% active; further: nearly all actives have a fitted effect of over 60% in size
Target sequence (P51450 whole entry, looked up, the tested form may be a part): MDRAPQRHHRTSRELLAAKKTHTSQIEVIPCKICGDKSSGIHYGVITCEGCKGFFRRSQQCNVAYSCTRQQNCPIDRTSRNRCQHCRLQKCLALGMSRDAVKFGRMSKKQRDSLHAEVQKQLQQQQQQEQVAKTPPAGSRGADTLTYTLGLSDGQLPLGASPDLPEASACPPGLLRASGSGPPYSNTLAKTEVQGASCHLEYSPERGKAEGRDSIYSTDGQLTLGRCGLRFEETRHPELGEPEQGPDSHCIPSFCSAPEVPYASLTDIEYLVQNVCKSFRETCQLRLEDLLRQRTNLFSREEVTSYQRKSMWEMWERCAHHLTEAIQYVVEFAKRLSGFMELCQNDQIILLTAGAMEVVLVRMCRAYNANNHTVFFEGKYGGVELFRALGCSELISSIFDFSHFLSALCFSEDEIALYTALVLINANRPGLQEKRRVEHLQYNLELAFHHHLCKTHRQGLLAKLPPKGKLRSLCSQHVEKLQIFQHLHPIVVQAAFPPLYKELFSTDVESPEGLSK
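A Gal4/UAS one-hybrid system in insect cells: metallothionein-promoter Gal4–ROR gamma fusion plus Photinus luciferase reporter. Copper sulfate 700 uM final, 20 hr ambient incubation, luminescent detection after 10 min with reagent.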
DT40 TDP1 CPT – qHTS for Inhibitors of human tyrosyl-DNA phosphodiesterase 1 (TDP1): qHTS in cells in presence of CPT | chicken DT40 Tdp1-/-;hTDP1 cells + 20 nM CPT, ATP luminescence, 48 h | 420,000 tested, 12% active | Potency, µM (doses to about 46.2 µM), for the others: at the top dose activity change, negative = growth inhibition, usual class: inhibitors | AID 686979, 2013; further: nearly all actives have a fitted effect of over 55% in size
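Chicken DT40 Tdp1-/- cells complemented with human TDP1, 400 cells/well, exposed to compounds plus 20 nM camptothecin for at least 48 h at 37 C; viability read as ATP content by CellTiter-Glo luminescence.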
Gal4-VP16 FLuc – VP16 counterscreen qHTS for inhibitors of ROR gamma transcriptional activity; 310,000 tested, 3.5% active; Drosophila S2 Gal4-VP16 UAS-luciferase, luminescence, 20 h; Potency, µM (titrated, usually from 53.6 µM), for the others: at the highest dose activity, negative = inhibition, hits mostly inhibitors;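 further: Gal4-VP16 expression switched on by copper sulfate through the metallothionein promoter; nearly all actives have a fitted effect of over 50% in size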
The depositor's hits bear a star. The call rests on the fitted dose curve; in most records, active means well fitted curve in the direction sought with a large enough effect; inconclusive means small, poorly fitted or top-dose-only effect, or another doubt; inactive means no such curve, though single readings can be large; an effect the other way counts as inactive or inconclusive. On the % scale 0 is the no-effect control and ±100 the full control effect; potency means the concentration at half of the fitted maximal effect.

How did CCCOC(=O)Nc1ccc(N2CCCCC2)cc1 do in these assays?
DT40 TDP1 no CPT: -14.5%; TDP1 block: 9.2%; RORg inh: 11.2µM*; DT40 TDP1 CPT: -12.1%; Gal4-VP16 FLuc: inconclusive

What do the screens show for `CCCCN(CCCC)S(=O)(=O)c1ccc(NC(=O)c2cccs2)cc1`?
DT40 TDP1 no CPT: 20.6µM*; TDP1 block: -0.7%; RORg inh: -18.8%; DT40 TDP1 CPT: 25.9µM*; Gal4-VP16 FLuc: -27.3%

Results for Cc1ccc(/C=N/NC(=O)C2COc3ccccc3O2)s1 (stereo not drawn) ?
DT40 TDP1 no CPT: 1.64µM*; TDP1 block: -13.7%; DT40 TDP1 CPT: 1.16µM*

How did COc1ccccc1-n1cnc2cc(NCc3ccco3)ccc21 do in these assays?
DT40 TDP1 no CPT: 1.3µM*; TDP1 block: 10.3%; RORg inh: inconclusive; DT40 TDP1 CPT: 1.46µM*; Gal4-VP16 FLuc: 24.4%

What do the screens show for `CCn1c(SCC(=O)N2CCCCC2C)nc2ccsc2c1=O` (stereo not drawn)?
DT40 TDP1 no CPT: inconclusive; TDP1 block: 4.7%; RORg inh: 14.2%; DT40 TDP1 CPT: 10µM*; Gal4-VP16 FLuc: -4.4%

How did CSc1cccc(CN2CCC(CO)(Cc3cccc(C(F)(F)F)c3)CC2)c1 do in these assays?
DT40 TDP1 no CPT: 16.4µM*; TDP1 block: 3.6%; RORg inh: -4.5%; DT40 TDP1 CPT: inconclusive; Gal4-VP16 FLuc: -2.2%

How did CC(C(=O)Nc1ccc(N(C)C)cc1)N1C(=O)c2ccccc2S1(=O)=O (stereo not drawn) do in these assays?
DT40 TDP1 no CPT: 5.8%; DT40 TDP1 CPT: 1.0%

Results for COc1ccc(C2=CC(c3cccc(C)c3)n3nnnc3N2)cc1 (stereo not drawn) ?
DT40 TDP1 no CPT: 16.4µM*; TDP1 block: 3.8%; DT40 TDP1 CPT: inconclusive

How did OC(COc1ccc(CNCCc2ccc(C(F)(F)F)cc2)cc1)CN1CCCCC1 (stereo not drawn) do in these assays?
DT40 TDP1 no CPT: 5.8µM*; TDP1 block: -3.7%; RORg inh: -43.7%; DT40 TDP1 CPT: 4.61µM*; Gal4-VP16 FLuc: -15.9%

What do the screens show for `O=C(N/C(=C/c1ccco1)C(=O)N1CCOCC1)c1cccs1`?
DT40 TDP1 no CPT: 12.5%; TDP1 block: 2.5%; RORg inh: 3.0%; DT40 TDP1 CPT: -2.8%; Gal4-VP16 FLuc: -1.0%

How did COC(=O)[C@H]1C[C@@]2(O)CN(S(=O)(=O)c3ccc(C)cc3)C[C@@]2(OC(=O)Nc2c(C)noc2C)C[C@H]1C(=O)OC do in these assays?
DT40 TDP1 no CPT: -15.4%; DT40 TDP1 CPT: -1.3%

Results for Cc1cc(C)c2nc(N(Cc3cccnc3)C(=O)c3ccc(S(=O)(=O)N(C)C)cc3)sc2c1 ?
DT40 TDP1 no CPT: 18.4µM*; TDP1 block: 5.2%; DT40 TDP1 CPT: inconclusive

What do the screens show for `S=C1NC[C@H](c2ccccc2)N1CC1CCCCC1`?
DT40 TDP1 no CPT: 23.1µM*; TDP1 block: 6.4%; RORg inh: 1.12µM*; DT40 TDP1 CPT: 20.6µM*; Gal4-VP16 FLuc: 4.47µM*

What do the screens show for `CC(=O)c1c(C)nc(-c2ccc(OCC(=O)Nc3ccccc3)cc2)n1O`?
DT40 TDP1 no CPT: 7.0%; TDP1 block: 7.4%; RORg inh: 33.0%; DT40 TDP1 CPT: 1.0%; Gal4-VP16 FLuc: -8.1%

Results for CCCC(c1nnnn1CC1CCCO1)N1CCN(c2cc(Cl)ccc2C)CC1 (stereo not drawn) ?
DT40 TDP1 no CPT: inconclusive; TDP1 block: 0.0%; RORg inh: -18.4%; DT40 TDP1 CPT: inconclusive; Gal4-VP16 FLuc: 0.3%

What do the screens show for `NS(=O)(=O)c1ccc(N2N=C(c3ccccc3)CC2c2ccc(F)cc2)cc1` (stereo not drawn)?
DT40 TDP1 no CPT: inconclusive; TDP1 block: -2.8%; RORg inh: 2.3%; DT40 TDP1 CPT: inconclusive; Gal4-VP16 FLuc: -1.0%

Screens (PubChem)
